This is a sample that favours compounds with a hit; in the whole collection about 3.8% have one here.
ERa coact pot: ER-alpha (human) coactivator binding potentiation; P03372; TR-FRET ERalpha-LBD/SRC-Cy5 coactivator binding, 2 h; 100 = basal binding, no effect; coactivator binding (% of control), % at 25.6 µM; 86,000 tested, 1.3% active; in the data active = activity above about 200%;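 also: binding measured in presence of low estradiol as agonist stimulus; 0% = peptide alone without receptor and 100% = receptor with peptide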
Candida biofilm: kills Candida albicans biofilms | C. albicans biofilm + clotrimazole, Alamar Blue | inhibition, % at 6 µM | 85,000 tested, 0.14% active | AID 834;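 active = inhibition above 20%; inactive = inhibition below 20%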;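 also: preformed 24 hr biofilms exposed to compound for 48 hr; 0% = biofilm without compound and 100% = blank killed by clotrimazole plus chlorhexidine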
Smad3 inh: inhibitors of human Smad3 transcription factor binding | P84022 | TR-FRET Smad3/Dy647-FoxH1 peptide binding, europium anti-His | inhibition, % at 25 µM | 88,000 tested, 0.29% active | AID 630;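 active = compounds that reduce the energy-transfer binding signal between the protein and its labelled peptide by more than half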;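 also: 0% = Smad3 plus labelled peptide maximal FRET and 100% = peptide-only background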
ERb SRC1 inh: blocks coactivator binding to human estrogen receptor beta; Q92731; TR-FRET ER-beta LBD / SRC1-Cy5 peptide binding; receptor agonist-loaded with 1 µM estradiol; inhibition, % at 25.6 µM; 86,000 tested, 1.3% active; AID 633;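 active = compounds whose percent inhibition of the receptor-coactivator binding signal exceeds about 50% in the single-dose screen, limit read from the data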;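 also: 0% = receptor plus peptide wells without compound and 100% = peptide-only wells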
Target sequence (Q92731 whole entry, looked up, the tested form may be a part): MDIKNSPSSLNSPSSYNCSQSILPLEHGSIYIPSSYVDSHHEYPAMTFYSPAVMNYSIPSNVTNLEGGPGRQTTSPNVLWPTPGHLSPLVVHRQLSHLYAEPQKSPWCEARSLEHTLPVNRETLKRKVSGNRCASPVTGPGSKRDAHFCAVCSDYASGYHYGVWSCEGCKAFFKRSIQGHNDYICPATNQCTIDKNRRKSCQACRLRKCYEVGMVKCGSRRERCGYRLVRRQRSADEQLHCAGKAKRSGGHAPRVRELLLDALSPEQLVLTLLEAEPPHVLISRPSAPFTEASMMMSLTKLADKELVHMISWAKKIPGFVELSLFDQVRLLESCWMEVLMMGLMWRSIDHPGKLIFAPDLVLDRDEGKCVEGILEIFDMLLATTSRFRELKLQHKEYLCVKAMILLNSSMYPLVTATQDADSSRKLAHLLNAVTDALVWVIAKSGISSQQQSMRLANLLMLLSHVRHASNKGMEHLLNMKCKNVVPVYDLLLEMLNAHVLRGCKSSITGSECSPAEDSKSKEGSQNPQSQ
ERa SRC1 inh: ER-alpha (human) coactivator binding inhibition. P03372. TR-FRET ER-alpha LBD / SRC-1 peptide, estradiol-bound. inhibition, % at 25.6 µM. 86,000 tested, 1.7% active. AID 629; in the data active = inhibition above about 50%;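 also: 0% = receptor plus peptide control and 100% = peptide only without receptor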
An asterisk follows results filed as active; x = no result shown; [ ] = remark or other dose.

SMILES	ERa coact pot	Candida biofilm	Smad3 inh	ERb SRC1 inh	ERa SRC1 inh
O=C(O)c1cc(C(=O)O)nc(C(=O)O)c1	x	x	7.1	x	x
OC[C@H](CCc1c[nH]c2ccccc12)c1c[nH]c2ccccc12	x	x	3.7	x	x
CC(C)Cn1c(CN2C(=O)c3ccccc3C2=O)nc2ccccc2c1=O	370.3*[fluorescence artefact?]	2.9	27.5	25.1	29.0
Cc1ccc(NC(=O)c2c(O)c3ccccc3n(C)c2=O)nc1	76.0	3.0	2.4	29.9	18.9
CN(C)c1ccc(-c2nn3c(-c4ccccc4Cl)nnc3s2)cc1	94.3	8.3	-0.5	44.0	72.3*[fluorescence artefact?]
CCC(=O)Nc1sccc1C(=O)OC	116.3	x	3.2	-4.3	0.0
Cn1c(-c2sc3ccccc3c2Cl)n[nH]c1=S	74.1	7.5	14.3	-6.4	-6.0
Cc1cc(C(=O)CSc2nnc(-c3ccc(F)cc3)o2)c(C)n1CC1CCCO1 (centres undefined)	228.7*[fluorescence artefact?]	6.5	-37.6	14.8	40.8
Cc1ccc2cc(C#N)c(N3CCCN(S(=O)(=O)c4ccc(F)cc4)CC3)nc2c1	349.1*[fluorescence artefact?]	-6.8	11.8	51.3*[fluorescence artefact?]	44.1
CN(Cc1ccccc1)C(=O)CN(c1ccc(F)cc1)S(=O)(=O)c1ccc2c(c1)OCCO2	118.8	-2.3	6.9	4.7	-6.8
Cn1nc(-c2ccccc2)c(-c2nc(-c3cccc(Cl)c3)no2)c1Cl	96.9	5.3	13.9	-12.8	-2.1
Oc1ccc(C=Nc2ccc(N3CCOCC3)cc2)c(O)c1	49.0	6.1	8.0	68.6*	57.6*
O=C(Cc1ccc(Cl)cc1)Nc1ccc2oc(-c3ccncc3)nc2c1	456.4*	9.8	5.2	8.4	5.2
Cc1cc(OCC(=O)Nc2ccc3c(c2)OCCO3)ccc1Cl	116.0	-5.9	-7.3	-4.5	-6.3
O=S(=O)(O)c1ccc2c(N=Nc3cccc4ccccc34)c(O)c(S(=O)(=O)O)cc2c1	x	x	30.6	x	x
CC(=O)/C(=C\c1ccccc1F)C(=O)c1ccccc1	x	x	-6.5	x	x
Cc1ccc2[nH]c(=O)c(CN(Cc3ccc4c(c3)OCO4)Cc3nnnn3Cc3ccco3)cc2c1	92.3	10.9	-2.0	-1.3	3.9
Cc1ccc2cc3cc(C(=O)NCc4ccc5c(c4)OCO5)oc3nc2c1	125.0	9.2	8.9	34.6	51.2*[fluorescence artefact?]
COc1ccccc1CN(Cc1cc2cc3c(cc2[nH]c1=O)OCCO3)Cc1nnnn1Cc1ccco1	76.5	0.9	-1.2	9.2	-2.2
Cc1ccc2cc(C#N)c(N3CCN(C)CC3)nc2c1	97.8	5.5	23.8	0.6	-3.0
Cc1c(/C(O)=C2/C(=O)C(=O)N(CCCN3CCOCC3)C2c2ccncc2)cnn1-c1ccccc1 (centres undefined)	125.2	8.1	5.1	0.1	-2.3
COc1cc2c3nnc(-c4ccc(F)cc4)c-3cn(Cc3ccccc3)c2cc1OC	424.1*[fluorescence artefact?]	13.9	-116.3	38.6	32.7
N#Cc1c(-c2ccco2)cc(-c2cccnc2)nc1N	72.8	1.3	6.0	37.3	47.7
CCOC(=O)c1nn(-c2ccc(Cl)cc2)c2nc(CC)c(C#N)c(=O)n12	202.5*	9.1	24.8	3.5	12.1
COc1ccccc1S(=O)(=O)Cc1ccc(C(=O)N2CCCC2)o1	208.4*	6.5	0.4	-12.5	6.9
SMILES	ERa coact pot	Candida biofilm	Smad3 inh	ERb SRC1 inh	ERa SRC1 inh
CSc1nc(C)cc(Nc2ccc(O)c(CN3CCOCC3)c2)n1	x	x	-6.2	x	x
c1ccc(CN(CC2=NCCN2)c2ccccc2)cc1	118.8	3.3	5.2	4.2	-5.7
Oc1ccc(-c2cn3c(n2)SCC3)cc1O	20.1	7.3	19.1	94.1*[fluorescence artefact?]	74.8*[fluorescence artefact?]
O=C(O)c1ccc(C(=O)O)c(C(=O)Nc2ccc3c(c2)Cc2ccccc2-3)c1	x	x	2.6	x	x
Cc1c(C(=O)OCC2CCCO2)[nH]c2c1C(=O)CC(c1ccco1)C2 (centres undefined)	65.0	-2.5	-4.6	50.4*[fluorescence artefact?]	53.6*
CC(=O)Nc1ccc2[nH]c3ccccc3c2c1	123.5	7.5	4.6	-3.1	-4.0
O=C1CC(c2ccco2)Cc2nc(Nc3nc(-c4ccccc4)c4ccccc4n3)ncc21 (centres undefined)	97.9	1.9	-2.3	51.2*[fluorescence artefact?]	43.1
COC(=O)Nc1sccc1C(=O)Nc1sccc1C(=O)OC	200.9*	-0.5	5.7	5.9	11.7
CCN1CCCC1CNC(=O)COc1cc(=O)n(C)c2ccccc12 (centres undefined)	127.2	5.7	-3.6	5.0	-4.3
COC(=O)c1ccc(-c2n[nH]c(=O)c3ccccc23)cc1	296.1*[fluorescence artefact?]	7.5	0.9	-1.9	1.1
CNc1ccc(Br)cc(C(=O)/C=C/c2cccc(OC)c2OC)c1=O	73.3	5.5	10.9	54.9*[fluorescence artefact?]	42.2
O=C(Cc1ccccc1)Nc1ccc2oc(-c3cccnc3)nc2c1	789.5*	7.4	2.1	-16.5	-63.5
CN(C)CCNc1ncnc2c1sc1nc(N3CCOCC3)c3c(c12)CC(C)(C)SC3	88.9	6.4	-8.3	-6.3	5.4
CN(C)CCN1C(=O)CC[C@@]2(C)C1=CC[C@H]1[C@H]2CC[C@@]2(C)[C@H]1CC[C@]2(C)O	x	x	-11.9	x	x
COc1cc(CN2C(=O)C(NC(=O)c3ccco3)(C(F)(F)F)C3=C2CC(C)(C)CC3=O)cc(OC)c1 (centres undefined)	82.1	10.0	-9.1	3.9	5.9
O=C(Nc1nnc(C2CCCCC2)s1)c1ccc(Br)s1	367.1*[fluorescence artefact?]	4.4	-9.2	51.7*[fluorescence artefact?]	11.4
OC(COc1ccc(C2C=CCC2)cc1)CN1CCCCC1 (centres undefined)	262.7*[fluorescence artefact?]	6.1	66.9*	62.7*[fluorescence artefact?]	37.3
O=c1[nH]c2ccc(Cl)cc2c(-c2ccccc2)c1CN1CCOCC1	86.8	7.7	9.2	0.3	-0.4
O=C(O)[C@H](/C=C/c1ccccc1)c1ccccc1	x	x	-10.2	x	x
COc1ccc(OC)c(N=c2oc3c(OC)cccc3cc2C(=O)NCc2ccco2)c1	44.3	3.9	-1.4	50.4*[fluorescence artefact?]	75.3*[fluorescence artefact?]
Oc1ccc(-c2nc(-c3ccc(O)c(O)c3)cs2)cc1	19.2	1.7	17.6	82.4*	67.8*[fluorescence artefact?]
O=C1C=C(NCC2CCCO2)CC(c2ccccc2)C1 (centres undefined)	115.5	5.1	5.3	-1.3	-6.4
COc1ccc(/C(C)=C(\C#N)C(=O)OC(C)C)cc1OC	100.0	4.2	-10.6	-4.7	-6.7
COC(=O)C1=C(C(=O)OC)SC(=C2C(=S)C(C)(C)N(C(=O)CC(C)C)c3ccccc32)S1	85.5	6.0	18.7	-4.8	-4.3
N#Cc1nc(-c2ccc(OCc3ccc(Cl)cc3)cc2)oc1N1CCOCC1	277.6*[fluorescence artefact?]	7.0	-102.9	25.1	49.5
N#Cc1nc(-c2ccc(OCc3ccc(Cl)cc3)cc2)oc1NCc1cccnc1	129.9	x	-1.3	23.7	50.8*
CCOC(=O)C1=C(C)NC(=O)N[C@@H]1c1coc2cc(C)cc(C)c2c1=O	x	x	-3.1	x	x
Clc1ccc(CSc2nnnn2-c2ccc3c(c2)OCO3)c(Cl)c1	118.6	3.0	-1.2	13.1	22.4
CCCCSc1nnc2c(n1)[nH]c1ccccc12	156.9	-3.3	22.9	43.6	55.6*
CCOc1cc(-n2cnnn2)c(OCC)cc1NC(=O)c1cnccn1	137.5	2.8	16.1	25.8	54.5*
